# Results: PMC8384837, “Expanding the binding specificity for RNA recognition by a PUF domain”
# Key:
# Assay in all cases: yeast three-hybrid, YBZ-1, SC-Leu-His + 0.5 mM 3-AT, 4 days
# Conditions in all cases: tags: N-Gal4 AD-HA kept; label: inside an RPR1-promoter hybrid RNA with tandem MS2 sites; ssRNA
# PUM1 PUF domain R5-RFE = PUM1 PUF domain R5-RFE (Homo sapiens, UniProt Q14671 828-1176, C1007R;R1008F;Q1011E)
# Summary of the method: (§1)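 Sequencing with Illumina followed PCR amplification of the repeat regions from transformants grown four days on SC-Leu (input) or SC-Leu-His + 0.5 mM 3-AT (selection). The transformants were strain YBZ-1 with a LexA–MS2 coat fusion and a HIS3 reporter, carrying Pumilio-1 PUF domain libraries and matching RNA elements. The interaction score is the log change in variant frequency from input to selection, computed in log2 with a pseudocount of 1 for absent variants.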
# PUM1 PUF domain R5-KRI = PUM1 PUF domain R5-KRI (Homo sapiens, UniProt Q14671 828-1176, C1007K;Q1011I)
# Summary of the method: as §1
# PUM1 PUF domain R5-RVM = PUM1 PUF domain R5-RVM (Homo sapiens, UniProt Q14671 828-1176, C1007R;R1008V;Q1011M)
# Summary of the method: as §1
# PUM1 PUF domain R6-IWQ = target: T1, PUM1 PUF domain R6-IWQ (Homo sapiens, UniProt Q14671 828-1176, N1043I;Y1044W)
# T1 sequence: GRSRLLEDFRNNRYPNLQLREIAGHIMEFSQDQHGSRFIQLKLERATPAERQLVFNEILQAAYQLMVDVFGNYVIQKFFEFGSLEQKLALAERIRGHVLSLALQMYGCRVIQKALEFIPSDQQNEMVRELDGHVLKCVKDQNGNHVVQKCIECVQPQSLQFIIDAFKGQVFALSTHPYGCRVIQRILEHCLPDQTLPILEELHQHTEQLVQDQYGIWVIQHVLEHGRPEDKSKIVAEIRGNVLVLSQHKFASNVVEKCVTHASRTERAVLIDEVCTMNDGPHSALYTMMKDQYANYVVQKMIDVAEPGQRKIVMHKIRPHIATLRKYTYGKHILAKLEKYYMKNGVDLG
# Summary of the method: as §1
# PUM1 PUF domain R3-IYV = PUM1 PUF domain R3-IYV (Homo sapiens, UniProt Q14671 828-1176, C935I;R936Y;Q939V)
# Summary of the method: as §1
# PUM1 PUF domain R3-WYR = PUM1 PUF domain R3-WYR (Homo sapiens, UniProt Q14671 828-1176, C935W;R936Y;Q939R)
# Summary of the method: as §1
# PUM1 PUF domain R3-LRV = PUM1 PUF domain R3-LRV (Homo sapiens, UniProt Q14671 828-1176, C935L;Q939V)
# Summary of the method: as §1
# PUM1 PUF domain R5-DHN = PUM1 PUF domain R5-DHN (Homo sapiens, UniProt Q14671 828-1176, C1007D;R1008H;Q1011N)
# Summary of the method: as §1
# PUM1 PUF domain R8-RHR = PUM1 PUF domain R8-RHR (Homo sapiens, UniProt Q14671 828-1176, N1122R;Y1123H;Q1126R)
# Summary of the method: as §1
# PUM1 PUF domain R8-RMR = PUM1 PUF domain R8-RMR (Homo sapiens, UniProt Q14671 828-1176, N1122R;Y1123M;Q1126R)
# Summary of the method: as §1
# PUM1 PUF domain R8-RHA = PUM1 PUF domain R8-RHA (Homo sapiens, UniProt Q14671 828-1176, N1122R;Y1123H;Q1126A)
# Summary of the method: as §1
# PUM1 PUF domain R3-RPW = PUM1 PUF domain R3-RPW (Homo sapiens, UniProt Q14671 828-1176, C935R;R936P;Q939W)
# Summary of the method: as §1
# PUM1 PUF domain R3-NPG = PUM1 PUF domain R3-NPG (Homo sapiens, UniProt Q14671 828-1176, C935N;R936P;Q939G)
# Summary of the method: as §1
# PUM1 PUF domain R4-EYL = PUM1 PUF domain R4-EYL (Homo sapiens, UniProt Q14671 828-1176, N971E;H972Y;Q975L)
# Summary of the method: as §1
# PUM1 PUF domain R4-EYL, sequence (Q14671 828-1176 N971E/H972Y/Q975L): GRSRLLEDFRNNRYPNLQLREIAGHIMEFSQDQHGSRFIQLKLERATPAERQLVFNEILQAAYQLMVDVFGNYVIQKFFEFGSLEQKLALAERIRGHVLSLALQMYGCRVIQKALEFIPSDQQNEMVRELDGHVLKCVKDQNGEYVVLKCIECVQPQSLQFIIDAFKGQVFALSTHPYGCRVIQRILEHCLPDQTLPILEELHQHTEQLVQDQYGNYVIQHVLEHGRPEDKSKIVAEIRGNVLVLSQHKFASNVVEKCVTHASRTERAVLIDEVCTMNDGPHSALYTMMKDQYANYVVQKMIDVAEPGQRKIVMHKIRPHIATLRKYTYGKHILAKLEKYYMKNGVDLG
# PUM1 PUF domain R5-DHN, sequence (Q14671 828-1176 C1007D/R1008H/Q1011N): as the sequence (Q14671 828-1176 N971E/H972Y/Q975L) above, with E144N, Y145H, L148Q, C180D, R181H, Q184N counted along it
sequence,measurement,setting,value
GGCUAGAACUAGUGGAUCCCCCGGCGCCCGGCGGCUCGAGCCCGGGUAAGUGUCAAUAGUCUGCAUGCCGCCGGGCGCCAUGCCUGCAGGUCGACUCUAGAAAACAUG,binding signal,PUM1 PUF domain R5-RFE,4.53 log2 enrichment (interaction score)
same,binding signal,PUM1 PUF domain R5-KRI,4.51 log2 enrichment (interaction score)
same,binding signal,PUM1 PUF domain R5-RVM,2.54 log2 enrichment (interaction score)
GGCUAGAACUAGUGGAUCCCCCGGCGCCCGGCGGCUCGAGCCCGGGUAAGUGAAAAUAGUCUGCAUGCCGCCGGGCGCCAUGCCUGCAGGUCGACUCUAGAAAACAUG,binding signal,PUM1 PUF domain R6-IWQ,4.87 log2 enrichment (interaction score)
GGCUAGAACUAGUGGAUCCCCCGGCGCCCGGCGGCUCGAGCCCGGGUAAGUGUAAGUAGUCUGCAUGCCGCCGGGCGCCAUGCCUGCAGGUCGACUCUAGAAAACAUG,binding signal,PUM1 PUF domain R3-IYV,4.55 log2 enrichment (interaction score)
same,binding signal,PUM1 PUF domain R3-WYR,2.45 log2 enrichment (interaction score)
same,binding signal,PUM1 PUF domain R3-LRV,3.77 log2 enrichment (interaction score)
GGCUAGAACUAGUGGAUCCCCCGGCGCCCGGCGGCUCGAGCCCGGGUAAGUGUUAAUAGUCUGCAUGCCGCCGGGCGCCAUGCCUGCAGGUCGACUCUAGAAAACAUG,binding signal,PUM1 PUF domain R5-DHN,2.22 log2 enrichment (interaction score)
GGCUAGAACUAGUGGAUCCCCCGGCGCCCGGCGGCUCGAGCCCGGGUAAGCGUAAAUAGUCUGCAUGCCGCCGGGCGCCAUGCCUGCAGGUCGACUCUAGAAAACAUG,binding signal,PUM1 PUF domain R8-RHR,6.54 log2 enrichment (interaction score)
same,binding signal,PUM1 PUF domain R8-RMR,3.05 log2 enrichment (interaction score)
same,binding signal,PUM1 PUF domain R8-RHA,4.75 log2 enrichment (interaction score)
GGCUAGAACUAGUGGAUCCCCCGGCGCCCGGCGGCUCGAGCCCGGGUAAGUGUAAUUAGUCUGCAUGCCGCCGGGCGCCAUGCCUGCAGGUCGACUCUAGAAAACAUG,binding signal,PUM1 PUF domain R3-WYR,2.58 log2 enrichment (interaction score)
same,binding signal,PUM1 PUF domain R3-RPW,2.6 log2 enrichment (interaction score)
same,binding signal,PUM1 PUF domain R3-LRV,1.41 log2 enrichment (interaction score)
same,binding signal,PUM1 PUF domain R3-NPG,2.86 log2 enrichment (interaction score)
GGCUAGAACUAGUGGAUCCCCCGGCGCCCGGCGGCUCGAGCCCGGGUAAGUGUACAUAGUCUGCAUGCCGCCGGGCGCCAUGCCUGCAGGUCGACUCUAGAAAACAUG,binding signal,PUM1 PUF domain R4-EYL,1.81 log2 enrichment (interaction score)
